Experiment [1] is described as follows: qHTS assay for small molecule agonists of the p53 signaling pathway (AID 651631; calls by dose curve; note: nearly all actives have a fitted effect of over 15% in size; note: potency is the fitted concentration of half-maximal effect). In outline:
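Readout was fluorescence from the LiveBLAzer FRET substrate, applied for 2 h at room temperature after 16 h compound exposure at 37 °C. Cells were the p53RE-bla HCT-116 line, with beta-lactamase driven by p53 response elements.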

A short description of experiment [2]: qHTS assay for small molecules that induce genotoxicity in human embryonic kidney cells expressing luciferase-tagged ATAD5 (AID 651632). Note: nearly all actives have a fitted effect of over 15% in size. Put shortly: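 ATAD5-luc HEK293T, 2,000 cells/well; cpd or DMSO pin-transferred; 16 hr, 37C/5% CO2; Amplite 30 min RT; luminescence.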
Experiment [3] can be described thus: qHTS assay for small molecule agonists of the p53 signaling pathway - cell viability (AID 651633; calls by dose curve; note: series mostly up to about 83 µM; nearly all actives have a fitted effect of over 30% in size). Put shortly:
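p53RE-bla cells were treated with compound for 16 hours at 37 C. Cytotoxicity was then measured as CellTiter-Glo luminescence after 30 min at room temperature.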

Experiment [4] is described as follows: qHTS assay for small molecules that induce genotoxicity in human embryonic kidney cells expressing luciferase-tagged ATAD5 - cell viability (AID 651634; calls by dose curve; note: nearly all actives have a fitted effect of over 25% in size). Put shortly: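 Fluorescence from CellTiter-Fluor, reporting protease activity within live cells, served as the viability read-out. HEK293T cells carrying luciferase-tagged ATAD5 had been treated with compound for 15.5 hr at 37C.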

Experiment [5] is described as follows: qHTS assay for small molecule disruptors of the mitochondrial membrane potential - cell viability (AID 720634; calls by dose curve;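 note: human HepG2 liver cancer cells; series mostly up to about 83 µM; nearly all actives have a fitted effect of over 20% in size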). In outline: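 Cells: HepG2, 2,000/well, attached overnight. Compound 1 hr, 37 C/5% CO2. +m-MPI dye, +CellTiter-Glo 30 min RT. Readout: luminescence (ATP).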
A short description of experiment [6]: qHTS assay to test for compound auto fluorescence at 590 nm (red) in HepG2 cells (AID 720674). Put shortly: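 HepG2 cells, 2,000 per well in MEM with 10% FBS, attached overnight at 37 C, then got 23 nL compound or DMSO. After 1 hr at 37 C, 5% CO2, red fluorescence was read at 540/590 nm against Rose Bengal sodium as reference.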
The nature of experiment [7]: qHTS assay to test for compound auto fluorescence at 535 nm (green) in HepG2 cells (AID 720675).
Experiment [8] in a line: qHTS assay to test for compound auto fluorescence at 460 nm (blue) in HEK293 cells (AID 720678). Put shortly:
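After cell attachment (4-5 hr, 37C), compounds were pinned onto HEK293 monolayers in 10% dialyzed FBS medium. The blue channel (405/460 nm) was read following overnight culture. Equivalency was calculated against triamterene.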

The nature of experiment [9]: qHTS assay to test for compound auto fluorescence at 590 nm (red) in HEK293 cells (AID 720679). Put shortly:
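Plates of HEK293 cells (10% dialyzed FBS) are treated with 23 nL compound or DMSO vehicle after a 4-5 hr attachment period, incubated overnight at 37C, and read for red fluorescence at 540/590nm.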

Experiment [10] is described as follows: qHTS assay to test for compound auto fluorescence at 535 nm (green) in HEK293 cells (AID 720680).
Experiment [11] is described as follows: qHTS assay to test for compound auto fluorescence at 535 nm (green) in HEK293 cell free culture (AID 720682). Put shortly:
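Compounds were pin-transferred into cell-free DMEM with 10% FBS, and green fluorescence was read at excitation 485 nm and emission 535 nm. Intensities were expressed as fluorescein-equivalent values.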

Experiment [12] can be described thus: qHTS assay to test for compound auto fluorescence at 590 nm (red) in HEK293 cell free culture (AID 720683). Put shortly:
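Cell-free wells of DMEM with 10% FBS received compound, and intrinsic fluorescence was read at excitation/emission 540/590 nm. Values expressed as equivalence to Rose Bengal sodium.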

The nature of experiment [13]: qHTS assay to test for compound auto fluorescence at 590 nm (red) in HepG2 cell free culture (AID 720684). In outline:
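Compounds are added to culture medium (MEM, 10% FBS) lacking cells, then fluorescence is read at excitation 540 nm, emission 590 nm, with Rose Bengal sodium as the equivalency standard.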

Experiment [14] can be described thus: qHTS assay to test for compound auto fluorescence at 460 nm (blue) in HepG2 cell free culture (AID 720685). Put shortly: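 Compound (23 nL) or DMSO pinned into cell-free MEM with 10% FBS; blue fluorescence read at 405/460 nm excitation/emission, expressed as auto-fluorescence equivalency to triamterene.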
Experiment [15] in a line: qHTS assay to test for compound auto fluorescence at 535 nm (green) in HepG2 cell free culture (AID 720686).
The nature of experiment [16]: qHTS assay to test for compound auto fluorescence at 460 nm (blue) in HepG2 cells (AID 720687). Put shortly: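 HepG2 cells in MEM with 10% FBS, attached overnight at 37 C, were exposed to compound or DMSO for 1 hr at 37 C, 5% CO2. Blue fluorescence was read at 405/460 nm, with triamterene as reference fluorophore.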
The nature of experiment [17]: qHTS assay to test for compound auto fluorescence at 460 nm (blue) in HEK293 cell free culture (AID 720681). In outline:
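Compounds were added to cell-free DMEM with 10% FBS and fluorescence read directly. The blue channel used 405 nm excitation and 460 nm emission, with triamterene as the reference fluorophore.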

Experiment [18] concerns the target Glucocorticoid receptor (Homo sapiens) (UniProt P04150). Put plainly: qHTS assay to identify small molecule agonists of the glucocorticoid receptor (GR) signaling pathway (AID 720691; active = well fitted activation curve with a large enough effect in the signal ratio in the repeat runs, not every such curve was filed as active; the % refers to the signal ratio). In outline:
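Fluorescence intensity from LiveBLAzer B/G FRET substrate (2 h, room temperature) reports beta-lactamase expression driven by the glucocorticoid response element in GR-bla HeLa cells after 18 h compound exposure at 37 C.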

For experiment [19] the target is unchanged. Put plainly: qHTS assay to identify small molecule antagonists of the glucocorticoid receptor (GR) signaling pathway (AID 720692; active = well fitted inhibition curve with a large enough effect in the signal ratio in the repeat runs, not every such curve was filed as active; the % refers to the signal ratio). Put shortly: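 HeLa GR-bla cells; cmpd + dex 5 nM final, 18 h 37 C; LiveBLAzer B/G FRET substrate 2 h RT; fluorescence intensity read. Antagonist mode, qHTS.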
Experiment [20] in a line: qHTS assay for small molecule disruptors of the mitochondrial membrane potential (AID 720635). Note: potency is the fitted concentration of half-maximal effect. In outline:
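HepG2 cells exposed to compound 1 hr at 37C, then Mito-MPS dye 30 min. Ratio read of aggregate (540/590 nm) versus monomer (490/535 nm) fluorescence.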

Unmarked numbers belong to inactive results. Inconclusive results are not listed. The source made the active and inactive calls. Unless noted, calls come from the whole dose curve; as a rule, active = well fitted curve in the direction sought with a large enough effect in the repeat runs; inconclusive = weak or mixed curves; inactive = no such curve, though single readings can be large; an effect the other way counts as inactive or inconclusive.

Sequence of Glucocorticoid receptor (Homo sapiens) (P04150 whole entry, looked up): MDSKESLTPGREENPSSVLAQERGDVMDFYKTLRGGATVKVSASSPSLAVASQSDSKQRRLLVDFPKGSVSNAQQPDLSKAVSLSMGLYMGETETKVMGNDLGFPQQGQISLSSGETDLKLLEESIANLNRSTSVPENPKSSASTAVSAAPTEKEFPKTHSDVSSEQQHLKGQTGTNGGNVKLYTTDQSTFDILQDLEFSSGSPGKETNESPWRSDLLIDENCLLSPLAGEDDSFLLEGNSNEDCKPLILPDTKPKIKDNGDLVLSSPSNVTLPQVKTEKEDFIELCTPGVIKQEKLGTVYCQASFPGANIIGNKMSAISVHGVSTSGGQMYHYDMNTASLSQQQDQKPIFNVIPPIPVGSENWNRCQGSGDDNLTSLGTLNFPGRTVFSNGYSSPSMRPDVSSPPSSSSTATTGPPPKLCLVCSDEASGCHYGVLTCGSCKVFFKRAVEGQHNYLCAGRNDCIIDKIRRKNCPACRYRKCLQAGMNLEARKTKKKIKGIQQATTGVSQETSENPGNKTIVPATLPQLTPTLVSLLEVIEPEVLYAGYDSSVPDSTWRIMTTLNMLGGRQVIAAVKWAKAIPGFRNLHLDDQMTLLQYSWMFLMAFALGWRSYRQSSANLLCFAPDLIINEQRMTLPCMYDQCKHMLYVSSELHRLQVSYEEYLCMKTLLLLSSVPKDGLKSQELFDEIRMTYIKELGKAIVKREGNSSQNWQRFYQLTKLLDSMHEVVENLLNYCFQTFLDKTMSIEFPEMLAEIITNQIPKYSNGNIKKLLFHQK

`C=CC[N+]1([C@H]2C[C@H]3[C@@H]4CC[C@H]5C[C@H](OC(C)=O)[C@@H](N6CCCCC6)C[C@]5(C)[C@H]4CC[C@]3(C)[C@H]2OC(=O)CC)CCCCC1`: the Potency entry in experiment [1], in experiment [2], in experiment [3], in experiment [4], in [5] and in [8] was “inactive” throughout. Moreover, the Potency result in experiment [14] and in [16] was “inactive” each time. In addition, the compound was called inactive in experiment [6], in [7], in experiment [9], in experiment [10], in experiment [11] and in experiment [12]. Besides, the compound was called inactive in experiment [13] and in experiment [15].

Take `CN1CCN(C2=Nc3ccccc3Sc3ccc(Cl)cc32)CC1`: the Potency entry in experiment [1], in experiment [2], in [3], in experiment [4], in experiment [5] and in experiment [8] was “inactive” in each case. Besides, the Potency result in experiment [17], in experiment [14], in [16], in experiment [18] and in [19] was “inactive” in each case. In addition, the compound was classed as inactive in [7], in experiment [10], in experiment [11], in experiment [12], in [13] and in experiment [15].

On to `Oc1ccc(C(O)CNCCCCCCNCC(O)c2ccc(O)c(O)c2)cc1O` (stereo not given), for which the Potency entry in experiment [1], in [2], in experiment [3], in experiment [4], in experiment [5] and in [8] was “inactive” in each case. Moreover, the Potency result in [17], in experiment [14], in experiment [16], in [18] and in [19] was “inactive” in each case. Moreover, the compound was classed as inactive in experiment [7], in experiment [9], in [10], in [11], in [12] and in [15].

Turning to `CC[C@H](C)[C@@H](C(=O)O)n1sc2ccccc2c1=O`, the Potency result in experiment [1], in [2], in [3], in experiment [4], in experiment [5] and in [17] was “inactive” throughout. The Potency entry in [14], in experiment [16] and in experiment [18] was “inactive” each time. The result in [6], in experiment [7], in experiment [9], in [10], in experiment [11] and in experiment [12] was inactive. For the same compound, the call in [13] and in experiment [15] was inactive.

As for `Nc1cnn([C@@H]2O[C@H](CO)[C@@H](O)[C@H]2O)c(=O)n1`, the Potency in [1] is 1.94 µM (active). Besides, the Potency entry in experiment [2], in experiment [3], in experiment [4], in experiment [5], in experiment [8] and in experiment [17] was “inactive” throughout. Further, the Potency entry in experiment [14] and in experiment [16] was “inactive” in each case. Further, the compound was classed as inactive in experiment [6], in [7], in experiment [10], in experiment [11], in experiment [12] and in experiment [13]. Besides, the result in experiment [15] was inactive.

With `O=C(O)c1cccc(N(Cc2cccnc2)c2ccc(OC(F)F)c(OC(F)F)c2)c1`, the Potency entry in [1], in experiment [2], in experiment [3], in [4], in [5] and in experiment [17] was “inactive” each time. Moreover, the Potency entry in experiment [14] and in experiment [16] was “inactive” in each case. The outcome in experiment [6], in [7], in experiment [11], in [12], in experiment [13] and in experiment [15] was inactive.

As for `CCN(CC)CCOC(=O)C1(c2ccccc2)CCCC1`, the Potency entry in experiment [1], in [2], in [3], in experiment [4], in [5] and in [8] was “inactive” in each case. For the same compound, the Potency entry in experiment [14], in [16], in [18] and in [19] was “inactive” throughout. Also, the call in experiment [6], in [7], in experiment [12], in [13] and in experiment [15] was inactive.

Take `ClC(Cl)(Cl)c1ccc(C(Cl)(Cl)Cl)cc1`: the Potency result in [2], in [3], in [4], in [5], in [8] and in experiment [14] was “inactive” in each case. Moreover, the Potency entry in experiment [16], in experiment [18] and in experiment [19] was “inactive” each time. The Potency in experiment [20] is 13.5 µM (active). Moreover, the compound was called inactive in experiment [6], in [7], in [9], in [10], in experiment [11] and in [12]. The compound was called inactive in experiment [13] and in experiment [15].

These data come from PubChem BioAssay (Tox21).
